# A selection: hits, their analogues and other compounds. The true share with any hit is near 18%.
# TDP1 cell CPT = growth inhibition of DT40 Tdp1-/-;hTDP1 cells with camptothecin (screen for TDP1 inhibitors); Potency, µM (series often up to 46.2 µM), without a hit: top-dose activity change, negative = growth inhibition, actives largely listed as inhibitors; 420,000 compounds, 12% hits; chicken DT40 Tdp1-/-;hTDP1 cells + 20 nM CPT, ATP luminescence, 48 h; further: nearly all actives have a fitted effect of over 55% in size
#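 Chicken DT40 Tdp1-/- cells stably complemented with human TDP1 were seeded at 400 cells/well in medium containing 20 nM camptothecin, exposed to pin-transferred compounds, and grown at 37 °C for at least 48 hr. Viability was read as ATP luminescence.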
# TDP1 inh = blocks human tyrosyl-DNA phosphodiesterase 1; AID 485290; Q9NUW8; 350,000 compounds, 0.28% hits; Potency, µM (top dose mostly 130 µM), without a hit: at the highest dose activity change, negative = inhibition, most hits filed as inhibitors; recombinant TDP1, AlphaScreen DNA substrate cleavage; further: nearly all actives have a fitted effect of over 40% in size
#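 Recombinant E. coli-expressed Tdp1 (1 nM) preincubated with compound 15 min at RT, then 5'-biotin/3'-phosphotyrosine-FITC DNA substrate (15 nM) added for 5 min. AlphaScreen beads (10 ug/ml) added, 10 min RT; tyrosine-FITC cleavage read as signal loss.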
# TDP1 cell noCPT = qHTS for Inhibitors of human tyrosyl-DNA phosphodiesterase 1 (TDP1): qHTS in cells in absence of CPT; DT40 Tdp1-/- hTDP1 cells, no CPT, ATP luminescence, 48 h; Potency, µM (highest dose often 46.2 µM), inactives show top-dose activity change, negative = growth inhibition, usual class: inhibitors; 420,000 compounds, 15% hits; AID 686978, 2013; further: nearly all actives have a fitted effect of over 55% in size
#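 Seeded 400 DT40-hTDP1 cells/well (vehicle DMSO, no 20 nM CPT); pinned compounds; ≥48 hr at 37 °C; CellTiter-Glo luminescence as viability measure.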
# PLK1 PBD inh = blocks phosphopeptide binding to human PLK1 polo-box domain. Plk1 PBD binding of FITC phosphopeptide, fluorescence polarization. Potency, µM, inactives show max response, negative = inhibition, hits mostly inhibitors. 360,000 compounds, 2.8% hits. AID 720504; further: series mostly up to about 57 µM; nearly all actives have a fitted effect of over 65% in size
# VDR inh = blocks the human vitamin D receptor; 400,000 compounds, 0.93% hits; VDR-SRC2-3 peptide fluorescence polarization, 2 h; Potency, µM, without a hit: max response, negative = inhibition, usual class: inhibitors; AID 504847
# Target sequence (P11473 whole entry, looked up): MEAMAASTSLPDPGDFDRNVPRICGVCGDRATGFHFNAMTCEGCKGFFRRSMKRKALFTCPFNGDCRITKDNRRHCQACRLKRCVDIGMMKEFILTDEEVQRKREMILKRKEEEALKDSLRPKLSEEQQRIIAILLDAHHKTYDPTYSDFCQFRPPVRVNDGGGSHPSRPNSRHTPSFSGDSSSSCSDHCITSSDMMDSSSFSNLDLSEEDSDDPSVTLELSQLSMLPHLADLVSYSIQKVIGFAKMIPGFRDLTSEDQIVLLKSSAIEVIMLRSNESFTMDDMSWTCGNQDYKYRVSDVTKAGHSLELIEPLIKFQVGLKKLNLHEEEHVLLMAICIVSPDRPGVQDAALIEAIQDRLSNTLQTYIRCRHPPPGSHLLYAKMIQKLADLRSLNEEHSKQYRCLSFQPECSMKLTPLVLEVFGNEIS
#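 Fluorescence polarization assay of small-molecule disruption of VDR binding to coregulator peptide SRC2-3. Compounds and controls pin-transferred, then read after 2 h incubation at ambient room temperature.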
# KAT2A inh = GCN5L2 (KAT2A) acetyltransferase inhibition. Q92830. GCN5L2 HAT assay, ThioGlo1 CoA-SH fluorescence. Potency, µM (titrated, usually from 58.9 µM), for inactives: at the highest dose activity change, negative = inhibition, most hits filed as inhibitors. 390,000 compounds, 0.21% hits
#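 Compounds, pin-transferred from DMSO stocks, meet 20nM GCN5L2 for 15 min before the reaction begins with H3(1-25) peptide (75uM) and acetyl-CoA (70uM). Thiol-reactive ThioGlo1 reports CoA release over 20 min at room temperature.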
# * hit, by the source's call; ? = inconclusive; nt = no result shown. The call rests on the fitted dose curve; in most records, active means well fitted curve in the direction sought with a large enough effect; inconclusive means small, poorly fitted or top-dose-only effect, or another doubt; inactive means no such curve, though single readings can be large; an effect the other way counts as inactive or inconclusive. On the % scale 0 is the no-effect control and ±100 the full control effect; potency means the concentration at half of the fitted maximal effect.
SMILES,TDP1 cell CPT,TDP1 inh,TDP1 cell noCPT,PLK1 PBD inh,VDR inh,KAT2A inh
OC(c1ccc(F)cc1)c1nc(-c2ccncc2)cs1 (stereo unspecified),7.31µM*,nt,7.31µM*,0.2%,nt,nt
CC(/C=C/c1ccccc1)=N\NC(N)=S,18.4µM*,9.2%,20.6µM*,?,-3.4%,-1.5%
CC1(c2ccccc2)NC(=O)N(CC(=O)Nc2ccc(N3CCOCC3)cc2)C1=O (stereo unspecified),?,0.4%,13.2%,-18.6%,25.0%,-2.3%
Cc1ccnc(NC(=O)C(Cc2ccccc2)NC(=O)c2ccccc2)c1 (stereo unspecified),?,0.9%,16.4µM*,-2.5%,-20.4%,0.1%
COC(=O)CSc1nnc([C@H](Cc2ccccc2)NC(=O)OC(C)(C)C)o1,-23.5%,1.0%,-13.4%,-0.3%,9.6%,-10.9%
COc1ccc(NC(=O)CC(=O)Nc2ccc(OC)cc2OC)c(OC)c1,0.6%,6.8%,12.5%,3.5%,16.0%,-1.9%
CCN(CC)S(=O)(=O)c1cccc(-c2nnc(SCc3ncc(-c4ccccc4)o3)n2C)c1,?,5.9%,18.4µM*,5.8%,8.6%,1.7%
COc1ccc(-c2noc(-c3ccc(C)cc3Cl)n2)cc1OC,-11.0%,0.0%,-4.8%,nt,-10.0%,2.7%
CCSC[C@H](NC(=O)[C@H](C)N)C(=O)N[C@@H](CC(=O)O)C(=O)N[C@H](C(=O)N[C@@H](C)C(=O)N[C@H](C(=O)N[C@@H](CSCC)C(=O)N[C@H](C(=O)N[C@H](C(=O)N[C@@H](Cc1cnc[nH]1)C(=O)N[C@@H](CCCNC(=N)N)C(=O)N[C@@H](CC(C)C)C(=O)N[C@@H](C)C(=O)NCC(=O)N[C@@H](CC(C)C)C(=O)N[C@@H](CC(C)C)C(=O)N[C@@H](CO)C(=O)N[C@@H](CCCNC(=N)N)C(=O)N[C@@H](CO)C(=O)NCC(=O)NCC(=O)N[C@H](C(=O)N[C@H](C(=O)N[C@@H](CCCCN)C(=O)N[C@@H](CC(N)=O)C(=O)N[C@@H](CC(N)=O)C(=O)N[C@@H](Cc1ccccc1)C(=O)N[C@H](C(=O)N1CCC[C@H]1C(=O)N[C@H](C(=O)N[C@@H](CC(N)=O)C(=O)N[C@H](C(=O)NCC(=O)N[C@@H](CO)C(=O)N[C@@H](CCCCN)C(=O)N[C@@H](C)C(=O)N[C@@H](Cc1ccccc1)C(N)=O)C(C)C)[C@@H](C)O)C(C)C)C(C)C)C(C)C)[C@@H](C)O)C(C)C)[C@@H](C)O)[C@@H](C)O,nt,6.2%,nt,nt,9.7%,-9.9%
C/C=C1\COC(C(=O)NCc2cccc(OC)c2OC)(C(F)(F)F)C=C1C=C(C)C (stereo unspecified),nt,-0.3%,nt,nt,-13.9%,nt
O=C(NC1CCCc2ccccc21)c1ccc2c(c1)sc1nc(-c3ccccc3)cn12 (stereo unspecified),8.2µM*,1.3%,18.4µM*,nt,12.5%,-5.2%
CCC(C)Cn1c(C)nc2ccccc21 (stereo unspecified),?,2.2%,10.3µM*,-2.1%,10.8%,-1.3%
C=CCC[C@H](CCCCC)OC(=O)/C=C/[C@@H](O)[C@H](O)C[C@@H](O)CC=C,18.4µM*,nt,18.4µM*,-6.6%,nt,nt
Cc1ccccc1C(=O)Nc1scc(-c2ccc(Br)cc2)c1C(=O)O,3.7%,nt,-1.7%,21.2µM*,-1.2%,nt
Clc1ccc(N2CCN(Cc3ccco3)CC2)cc1,-23.8%,nt,?,-14.3%,12.0%,-6.3%
N#Cc1ccc(S(=O)(=O)N2CCN(c3nc(-c4ccccc4)nc4ccccc34)CC2)cc1,-14.7%,-0.5%,?,nt,-19.0%,nt
Cc1ccc2c(c1)/C(=N/OS(=O)(=O)c1ccccc1)CCS2,?,nt,-21.1%,-6.5%,-8.0%,nt
CC(C#N)(Cc1ccccc1)Nc1ccccc1 (stereo unspecified),1.2%,nt,-17.4%,-7.2%,-12.9%,nt
CCCCCNC(=O)c1ccc2c(c1)ncn2-c1cccc(C)c1,?,2.6%,?,nt,4.6%,-10.4%
CCCn1c(NC(=O)CN2C(=O)NC3(CCCCC3)C2=O)nc2ccccc21,?,nt,23.1µM*,0.5%,?,-4.5%
CCCCN1C(=O)C(=O)NC[C@@H]1Cc1ccc(O)cc1,-1.1%,nt,-4.6%,-13.9%,nt,nt
C[C@@H]1CN([C@H](C)CO)C(=O)CCCn2cc(nn2)CO[C@H]1CN(C)C(=O)Nc1cccc(Oc2ccccn2)c1,-15.2%,nt,-1.2%,-15.7%,nt,nt
COc1cc(SC)ccc1C(=O)N1CCCc2ccccc21,?,nt,?,2.2%,-17.8%,2.6%
COc1ccc(/C=N/n2c(-c3ccc(C)cc3)n[nH]c2=S)cc1OC,?,1.2%,?,-9.3%,-11.7%,-5.5%
Cc1cccc(NC(=O)CNC(=O)COc2cc(F)ccc2[N+](=O)[O-])c1C,?,7.7%,?,15µM*,?,-3.7%
